An excerpt weighted towards active compounds, which were near 5.4% of everything screened.
ALOX12 inhib = qHTS Assay for Inhibitors of 12-hLO (12-human lipoxygenase); purified 12-hLO, xylenol orange hydroperoxide absorbance; Potency, µM (top dose mostly 57.1 µM), most hits filed as inhibitors; 150,000 compounds, 0.12% hits; AID 1452, 2008; further: nearly all actives have a fitted effect of over 55% in size
Target sequence (P18054 whole entry, looked up): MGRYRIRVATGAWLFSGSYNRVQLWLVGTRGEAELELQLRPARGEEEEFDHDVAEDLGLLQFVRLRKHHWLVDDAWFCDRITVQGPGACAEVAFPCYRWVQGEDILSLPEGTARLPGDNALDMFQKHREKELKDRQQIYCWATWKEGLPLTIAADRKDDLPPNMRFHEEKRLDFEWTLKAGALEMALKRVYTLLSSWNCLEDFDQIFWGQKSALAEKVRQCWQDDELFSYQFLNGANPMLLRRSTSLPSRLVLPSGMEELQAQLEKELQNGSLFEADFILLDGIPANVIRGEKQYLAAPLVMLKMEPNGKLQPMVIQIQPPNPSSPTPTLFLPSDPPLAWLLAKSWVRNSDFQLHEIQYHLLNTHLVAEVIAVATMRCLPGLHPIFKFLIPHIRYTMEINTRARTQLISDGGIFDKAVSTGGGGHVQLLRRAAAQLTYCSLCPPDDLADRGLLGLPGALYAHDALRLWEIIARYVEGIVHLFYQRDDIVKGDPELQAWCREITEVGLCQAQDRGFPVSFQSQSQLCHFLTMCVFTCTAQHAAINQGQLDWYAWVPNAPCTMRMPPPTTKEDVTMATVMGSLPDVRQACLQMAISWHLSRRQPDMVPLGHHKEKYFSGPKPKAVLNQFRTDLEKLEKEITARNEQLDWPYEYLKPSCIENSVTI
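Xylenol orange chromogenic assay: hydroperoxide from 12hLO oxidises Fe(II), giving red-shifted Fe(III)-XO absorbance. Conditions: 150 nM enzyme, 40 uM arachidonic acid, 25 mM Hepes pH 7.0, 0.01% Triton X-100, 30 min, room temperature.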
IMPase Li cell = qHTS Assay for Identifying the Cell-Membrane Permeable IMPase Inhibitors: Potentiation with Lithium | AID 1457, 2008 | Potency, µM (doses to about 59.4 µM), hits mostly inhibitors | 210,000 compounds, 0.35% hits | CHO-M1 cells, IP1 TR-FRET (IP-One), carbachol + lithium;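 further: IP1 builds up when IMPase is blocked and the TR-FRET signal falls; nearly all actives have a fitted effect of over 50% in size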
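Steps: plate 2000 CHO-M1 cells per well and culture 16–30 h; add compound and lithium; incubate 30 min, 37C; add d2-IP1 tracer and Eu cryptate anti-IP1 antibody in lysis buffer; read after 10 min at room temperature.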
PNC assembly inh = High Content Assay for Compounds that inhibit the Assembly of the Perinucleolar Compartment | PC3M PTB-GFP, PNC prevalence imaging, 16 h; stronger effect = lower value | activity change (PNC), negative = inhibition, % at 10 µM | 140,000 compounds, 3.1% hits;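 active means readout at or below -70, meaning at least 70% loss of cells showing the perinucleolar compartment, a nuclear body marking cancer cells; inconclusive means readout between -30 and a set limit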
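PC3M cells stably expressing PTB-GFP, 750–1000 cells/well, treated 16 h at 37 °C with compound (23 nl of library stock), in duplicate. After paraformaldehyde fixation and Hoechst stain, imaged at 20x; PNC prevalence scored by image analysis.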
IMPase inh = qHTS Assay for Identifying the Cell-Membrane Permeable IMPase Inhibitors | inhibition (IP1 accumulation), % at 46.1 µM | CHO-M1 cells, IP1 accumulation, HTRF TR-FRET ratio | 120,000 tested, under 10 active | Inositol monophosphatase 1 (Rattus norvegicus), P97697; active means well fitted curve in the direction sought with a large enough effect in the signal ratio, not every such curve was filed as active; inconclusive means small, poorly fitted or top-dose-only effect, or a change in a side signal; inactive means no such curve, though single readings can be large or run the other way; the % refers to the signal ratio;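 further: cells stimulated with carbachol in lithium chloride buffer; higher means more IMPase inhibition seen as more IP1 and lower FRET ratio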
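Carbachol-driven Gq signalling in CHO-M1 cells (2000/well) generates IP1. Compounds that block IMPase raise IP1 and so reduce the FRET signal from Eu-anti-IP1 and d2-IP1 after a 10 min room-temperature lysis.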
HPGD block = qHTS Assay for Inhibitors of HPGD (15-Hydroxyprostaglandin Dehydrogenase) | 15-hydroxyprostaglandin dehydrogenase [NAD(+)] (Homo sapiens), P15428 | purified HPGD, NADH fluorescence kinetic, PGE2 substrate | Potency, µM, most hits filed as inhibitors | 150,000 compounds, 4.3% hits; active means well fitted inhibition curve with a large enough effect, not every such curve was filed as active; inconclusive means small, poorly fitted or top-dose-only effect, or another doubt; inactive means no such curve, though single readings can be large or run the other way
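20 nM HPGD preincubated 15 min at room temperature with compound in 50 mM Tris-HCl pH 8, 0.01% Tween 20. Started with 1 mM NAD+ and 30 uM prostaglandin E2; NADH fluorescence (360/450 nm) read 5 times over 30-s intervals, last minus first.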
15-hLO-2 inh = qHTS Assay for Inhibitors of 15-hLO-2 (15-human lipoxygenase 2); Polyunsaturated fatty acid lipoxygenase ALOX15B (Homo sapiens), O15296; purified 15hLO-2, xylenol orange hydroperoxide absorbance; Potency, µM (series often up to 57.1 µM), most hits filed as inhibitors; 110,000 compounds, 0.56% hits; AID 881, 2007; further: nearly all actives have a fitted effect of over 60% in size
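Enzyme 50 nM, AA 45 uM, 25 mM Hepes pH 7.5 + 0.01% Triton X-100; cpd preinc 15 min RT, rxn 90 min RT; stop/detect with 200 uM XO + 300 uM Fe(II) in 50 mM H2SO4, 30 min; A573/A405.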
Hits are given with their value; [ ] = remark or other dose. Unless noted, the call rests on the fitted dose curve; in most records, active means well fitted curve in the direction sought with a large enough effect; inconclusive means small, poorly fitted or top-dose-only effect, or another doubt; inactive means no such curve, though single readings can be large; an effect the other way counts as inactive or inconclusive.

How did Brc1ccc(-c2csc(N3CCc4ccccc4C3)n2)cc1 do in these assays?
ALOX12 inhib: inactive; IMPase Li cell: inactive; PNC assembly inh: inactive; IMPase inh: inactive; HPGD block: inactive; 15-hLO-2 inh: inactive

What do the screens show for `Cc1cccc(CCNC(=O)C2CCN(S(=O)(=O)c3ccccc3)CC2)c1`?
IMPase Li cell: inactive

Results for O=C(CN1CC(c2ccccc2)CC1=O)OCc1ccccc1F (stereo not given) ?
ALOX12 inhib: inactive; IMPase Li cell: inactive; PNC assembly inh: -90.9; IMPase inh: inactive; HPGD block: inactive; 15-hLO-2 inh: inactive

What do the screens show for `Cc1cc(C)c2c(CC(=O)NN(C)C)coc2c1`?
IMPase Li cell: inactive

Results for Cc1ccccc1OCC(O)Cn1nnc2ccccc21 (stereo not given) ?
ALOX12 inhib: inactive; IMPase Li cell: inactive; PNC assembly inh: -100; IMPase inh: inactive; HPGD block: inactive

Results for Cc1ccc(NC2=NCC(=O)N2Cc2ccc3c(c2)OCO3)c(C)c1 ?
ALOX12 inhib: inactive; IMPase Li cell: inactive; PNC assembly inh: -99.6; IMPase inh: inactive; HPGD block: inactive; 15-hLO-2 inh: inactive

How did Cn1c(=O)cc(SCC(=O)N2CCCC2)c2ccccc21 do in these assays?
ALOX12 inhib: inactive; IMPase Li cell: inactive; PNC assembly inh: -89; IMPase inh: inactive; HPGD block: 16µM; 15-hLO-2 inh: inactive

What do the screens show for `O=C(C1COc2ccccc2O1)N1CCOCC1` (stereo not given)?
ALOX12 inhib: inactive; IMPase Li cell: inactive; PNC assembly inh: inconclusive; IMPase inh: inactive; HPGD block: inactive; 15-hLO-2 inh: inactive

Results for CCOC(=O)C1(C(=O)O)NC(=O)CC1c1ccccc1 (stereo not given) ?
ALOX12 inhib: inactive; IMPase Li cell: inactive; PNC assembly inh: -95; IMPase inh: inactive; HPGD block: inactive; 15-hLO-2 inh: inactive

Results for CC1CCC2(CC1)NC(=O)N(CC(=O)Nc1nc(-c3ccc(F)cc3)cs1)C2=O (stereo not given) ?
ALOX12 inhib: inactive; IMPase Li cell: 14µM; PNC assembly inh: inconclusive; IMPase inh: inactive; HPGD block: inactive; 15-hLO-2 inh: inactive

What do the screens show for `CCOC(=O)c1sc(NC(=O)CSc2nnc(-c3ccco3)n2CC)c(C(=O)OCC)c1C`?
ALOX12 inhib: inactive; IMPase Li cell: inactive; PNC assembly inh: inactive; IMPase inh: inactive[1.84 µM]; HPGD block: inconclusive; 15-hLO-2 inh: inactive[11.4 µM]

What do the screens show for `CC(C)OC(=O)c1ccc(Cn2nnc3sc4c(c3c2=O)CCCC4)cc1`?
IMPase inh: inactive

Results for CCCc1nc2oc3c(NCCOCCO)ncnc3c2c2c1COC(C)(C)C2 ?
ALOX12 inhib: inactive; IMPase Li cell: inactive; PNC assembly inh: -111; IMPase inh: inactive; HPGD block: inconclusive; 15-hLO-2 inh: inactive

Results for Cc1ccc(Nc2ccc(C(=O)N3CCCC3)cn2)c(C)c1 ?
ALOX12 inhib: inactive; IMPase Li cell: inactive; PNC assembly inh: inactive; IMPase inh: inactive; HPGD block: 2.2µM; 15-hLO-2 inh: inactive

How did CCc1ccc(C(=O)NCc2cccs2)s1 do in these assays?
ALOX12 inhib: inactive; IMPase Li cell: inactive; PNC assembly inh: inconclusive; IMPase inh: inactive; HPGD block: 18µM; 15-hLO-2 inh: inactive

Results for COc1ccc(S(=O)(=O)Nc2cc3c(cc2NCc2ccccc2)n(C)c(=O)n3C)cc1 ?
IMPase inh: inactive

How did O=C1Nc2ccccc2SC(c2ccccc2)C1O (stereo not given) do in these assays?
ALOX12 inhib: inactive; IMPase Li cell: inactive; PNC assembly inh: inconclusive; IMPase inh: inactive; HPGD block: 28µM; 15-hLO-2 inh: inconclusive

Results for Cc1ccc(NC(=O)c2ccc3c(c2)C(=O)N(CC2CCCO2)C3=O)cc1C (stereo not given) ?
IMPase Li cell: inactive

What do the screens show for `COc1ccc(-c2cn3c(C)c(C(=O)Nc4ccncc4)sc3n2)cc1`?
ALOX12 inhib: inactive; IMPase Li cell: 5.6µM; PNC assembly inh: inconclusive; IMPase inh: inconclusive; HPGD block: inconclusive; 15-hLO-2 inh: inactive

How did Cc1ccc(Cn2ccc(NC(=O)c3cc(-c4ccc5c(c4)OCO5)on3)n2)cc1 do in these assays?
ALOX12 inhib: inactive; IMPase Li cell: 11µM; PNC assembly inh: inactive; IMPase inh: inactive; HPGD block: inconclusive; 15-hLO-2 inh: inactive

What do the screens show for `O=C(O)c1cc(O)c2c(c1)[C@H]([C@H]1c3cc(C(=O)O)cc(O)c3C(=O)c3c(O[C@@H]4OC(CO)C(O)C(O)C4O)cccc31)c1cccc(O[C@@H]3OC(CO)C(O)C(O)C3O)c1C2=O` (stereo not given in full)?
ALOX12 inhib: inactive; IMPase Li cell: inactive; HPGD block: 7.94µM; 15-hLO-2 inh: 10µM

Results for CC1=NNC(=O)/C1=C\c1cn(-c2ccccc2)nc1-c1ccccc1 ?
IMPase Li cell: inactive

How did CCOc1cc(CNc2ccc(O)cc2)ccc1OCc1ccc(Cl)cc1 do in these assays?
IMPase inh: inactive

How did O=C(NCCCCNC(=O)c1cccs1)c1cccs1 do in these assays?
ALOX12 inhib: inactive; IMPase Li cell: inactive; PNC assembly inh: -114; HPGD block: inactive

How did CN(C)CCCNC(=O)c1ccc(Cl)c(S(=O)(=O)N(C)c2ccccc2)c1 do in these assays?
ALOX12 inhib: inactive; IMPase Li cell: inactive; PNC assembly inh: -108; IMPase inh: inactive; HPGD block: inactive; 15-hLO-2 inh: inactive

How did N#CNC(=Nc1cccc(F)c1)SCc1cccc(F)c1 do in these assays?
ALOX12 inhib: inactive; IMPase Li cell: inactive; PNC assembly inh: inactive; HPGD block: inactive

Results for Cc1cc2nc(-c3cccc(NC(=O)c4cccc5ccccc45)c3)oc2cc1C ?
IMPase inh: inactive

What do the screens show for `O=C(O)C(Cl)(c1ccccc1)c1ccccc1`?
ALOX12 inhib: inactive[11.4 µM]; IMPase Li cell: inactive; HPGD block: inactive; 15-hLO-2 inh: inactive[11.4 µM]
